Results from PubChem BioAssay (Tox21).
Where “and” joins values, the source holds several entries; their conditions need not be identical. Equal values may be shown once. Inconclusive results are not listed. Entries that show only a call come without a potency. Where a structure was tested more than once in an assay, its records may differ in their call. Calls of active or inactive are those of the source. Unless noted, the call rests on the fitted dose curve; in most records, active means well fitted curve in the direction sought with a large enough effect in the repeat runs; inconclusive means weak or mixed curves; inactive means no such curve, though single readings can be large; an effect the other way counts as inactive or inconclusive.

Key:
[1] = qHTS assay to identify small molecule antagonists of the glucocorticoid receptor (GR) signaling pathway - cell viability counter screen (AID 720693); further: nearly all actives have a fitted effect of over 55% in size
[2] = qHTS assay for identifying genotoxic compounds that show differential cytotoxicity against isogenic chicken DT40 cell lines with known DNA damage response pathways - wild type cell line (AID 743012); further: nearly all actives have a fitted effect of over 60% in size; further: potency means the concentration at half of the fitted maximal effect
In short: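 Endpoint: CellTiter-Glo luminescence, 30 min RT. Cells: wild type DT40, 300/well. Exposure: compounds in DMSO, 40 h, 37 C/5% CO2, after ~0.5 h pre-incubation.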

[3] = qHTS assay for identifying genotoxic compounds that show differential cytotoxicity against isogenic chicken DT40 cell lines with known DNA damage response pathways - Rev3 mutant cell line (AID 743014); further: nearly all actives have a fitted effect of over 55% in size; further: potency means the concentration at half of the fitted maximal effect
[4] = qHTS assay for identifying genotoxic compounds that show differential cytotoxicity against isogenic chicken DT40 cell lines with known DNA damage response pathways - Rad54/Ku70 mutant cell line (AID 743015); further: nearly all actives have a fitted effect of over 60% in size; further: potency means the concentration at half of the fitted maximal effect
[5] = qHTS assay to identify small molecule antagonists of the androgen receptor (AR) signaling pathway using the MDA cell line - cell viability counter screen (AID 743041; further: nearly all actives have a fitted effect of over 45% in size)
In short: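 Cytotoxicity counter screen: MDA-kb2 AR-luc cells, compound + R1881, 16 h, 37C, 0% CO2; CellTiter-Fluor added at 15.5 h, fluorescence read after 30 min.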

[6] = qHTS assay to identify small molecule antagonists of the thyroid receptor (TR) signaling pathway - cell viability counter screen (AID 743064); further: nearly all actives have a fitted effect of over 50% in size
In short: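 CellTiter-Fluor readout, 30 min at 37 °C/5% CO2, following 23.5 h incubation of GH3.TRE-Luc cells with test compound and 1 nM T3 (final).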

[7] = qHTS assay to identify small molecule antagonists of the thyroid receptor (TR) signaling pathway (AID 743065); further: nearly all actives have a fitted effect of over 55% in size; further: potency means the concentration at half of the fitted maximal effect
In short: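 GH3.TRE-Luc rat pituitary cells (two TREs driving luciferase) were dosed with compound, then stimulated with 1 nM T3 (final) for 23.5 h at 37 C. ONE-Glo luminescence was the read-out, with CellTiter-Fluor fluorescence as the cytotoxicity counter-screen.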

[8] = system: thyroid hormone receptor (rat, GH3 cells); test: qHTS assay to identify small molecule agonists of the thyroid receptor (TR) signaling pathway (AID 743066; calls by dose curve; further: potency means the concentration at half of the fitted maximal effect)
[9] = target: Estrogen receptor (Homo sapiens) (UniProt P03372); test: qHTS assay to identify small molecule antagonists of the estrogen receptor alpha (ER-alpha) signaling pathway (AID 743069; active means well fitted curve in the direction sought with a large enough effect in the signal ratio in the repeat runs, not every such curve was filed as active; the % refers to the signal ratio)
In short: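 Beta-lactamase FRET fluorescence is read after 2 hr at room temperature with LiveBLAzer B/G substrate. Before that, ER-alpha-bla HEK293 cells sit 4 hr after plating, then receive compound plus 17beta-estradiol and incubate 18 hr at 37C.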

[10] = qHTS assay to identify small molecule antagonists of the estrogen receptor alpha (ER-alpha) signaling pathway - cell viability counter screen (AID 743074; calls by dose curve;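 further: HEK293 cells carrying ER-alpha-UAS-bla reporter stimulated with 17beta-estradiol; nearly all actives have a fitted effect of over 45% in size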)
[11] = target: Estrogen receptor (Homo sapiens) (UniProt P03372); test: qHTS assay to identify small molecule agonists of the estrogen receptor alpha (ER-alpha) signaling pathway (AID 743075; calls by dose curve;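 further: HEK293 GripTite cells with ER-alpha and UAS-driven beta-lactamase reporter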)
[12] = target: Estrogen receptor (Homo sapiens) (UniProt P03372); test: qHTS assay to identify small molecule agonists of the estrogen receptor alpha (ER-alpha) signaling pathway using the BG1 cell line (AID 743079); further: nearly all actives have a fitted effect of over 20% in size
[13] = qHTS assay to identify small molecule antagonists of the estrogen receptor alpha (ER-alpha) signaling pathway using the BG1 cell line (AID 743080; calls by dose curve;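 further: BG1 cells stimulated with 17beta-estradiol alongside compound; series mostly up to about 70 µM; nearly all actives have a fitted effect of over 25% in size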)
In short: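 Luminescence from a 4×ERE-luciferase reporter in BG1-Luc-4E2 cells served as read-out. Cells, pre-cultured 5 days in stripped-serum phenol-red-free medium, were exposed to compound with 17beta-estradiol co-stimulation for 21.5 h at 37 C.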

[14] = qHTS assay to identify small molecule antagonists of the estrogen receptor alpha (ER-alpha) signaling pathway using the BG1 cell line - cell viability counter screen (AID 743081);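 further: compound given together with 17beta-estradiol as the ER stimulus; series mostly up to about 70 µM; nearly all actives have a fitted effect of over 45% in size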
Aromatase (Homo sapiens) = Aromatase (Homo sapiens) (UniProt P11511); test: qHTS assay to identify aromatase inhibitors (AID 743083); further: series mostly up to about 70 µM; nearly all actives have a fitted effect of over 55% in size
[15] = qHTS assay to identify small molecule antagonists of the androgen receptor (AR) signaling pathway - cell viability counter screen (AID 743033; further: nearly all actives have a fitted effect of over 45% in size; further: potency means the concentration at half of the fitted maximal effect)
[16] = target: Androgen receptor (Homo sapiens) (UniProt P10275); test: qHTS assay to identify small molecule antagonists of the androgen receptor (AR) signaling pathway (AID 743035; active means well fitted inhibition curve with a large enough effect in the signal ratio in the repeat runs, not every such curve was filed as active; the % refers to the signal ratio)
In short: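 R1881 agonist challenge of a HEK293 UAS-beta-lactamase AR reporter line in the presence of compound (16 h, 37C); signal taken as FRET fluorescence after 2 h with LiveBLAzer B/G substrate at room temperature.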

[17] = target: Androgen receptor (Homo sapiens) (UniProt P10275); test: qHTS assay to identify small molecule agonists of the androgen receptor (AR) signaling pathway (AID 743036; active means well fitted activation curve with a large enough effect in the signal ratio in the repeat runs, with a control signal flat, not every such curve was filed as active; the % refers to the signal ratio)
In short: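 Following a 4 h settling period, AR-UAS-bla HEK293 cells were dosed with compounds for 16 h at 37C. A 2 h room-temperature incubation with LiveBLAzer B/G FRET substrate preceded the fluorescence measurement.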

[18] = target: Androgen receptor (Homo sapiens) (UniProt P10275); test: qHTS assay to identify small molecule agonists of the androgen receptor (AR) signaling pathway using the MDA cell line (AID 743040; further: nearly all actives have a fitted effect of over 20% in size)
In short: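 Luciferase read-out, ONE-Glo, 30 min RT. Cells: MDA-kb2 AR-luc, MMTV promoter with AR and GR response elements. Compound exposure 16 h, 37C, 0% CO2, after 5 h pre-incubation. qHTS agonist mode.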

Chain of Androgen receptor (Homo sapiens) (P10275 whole entry, looked up): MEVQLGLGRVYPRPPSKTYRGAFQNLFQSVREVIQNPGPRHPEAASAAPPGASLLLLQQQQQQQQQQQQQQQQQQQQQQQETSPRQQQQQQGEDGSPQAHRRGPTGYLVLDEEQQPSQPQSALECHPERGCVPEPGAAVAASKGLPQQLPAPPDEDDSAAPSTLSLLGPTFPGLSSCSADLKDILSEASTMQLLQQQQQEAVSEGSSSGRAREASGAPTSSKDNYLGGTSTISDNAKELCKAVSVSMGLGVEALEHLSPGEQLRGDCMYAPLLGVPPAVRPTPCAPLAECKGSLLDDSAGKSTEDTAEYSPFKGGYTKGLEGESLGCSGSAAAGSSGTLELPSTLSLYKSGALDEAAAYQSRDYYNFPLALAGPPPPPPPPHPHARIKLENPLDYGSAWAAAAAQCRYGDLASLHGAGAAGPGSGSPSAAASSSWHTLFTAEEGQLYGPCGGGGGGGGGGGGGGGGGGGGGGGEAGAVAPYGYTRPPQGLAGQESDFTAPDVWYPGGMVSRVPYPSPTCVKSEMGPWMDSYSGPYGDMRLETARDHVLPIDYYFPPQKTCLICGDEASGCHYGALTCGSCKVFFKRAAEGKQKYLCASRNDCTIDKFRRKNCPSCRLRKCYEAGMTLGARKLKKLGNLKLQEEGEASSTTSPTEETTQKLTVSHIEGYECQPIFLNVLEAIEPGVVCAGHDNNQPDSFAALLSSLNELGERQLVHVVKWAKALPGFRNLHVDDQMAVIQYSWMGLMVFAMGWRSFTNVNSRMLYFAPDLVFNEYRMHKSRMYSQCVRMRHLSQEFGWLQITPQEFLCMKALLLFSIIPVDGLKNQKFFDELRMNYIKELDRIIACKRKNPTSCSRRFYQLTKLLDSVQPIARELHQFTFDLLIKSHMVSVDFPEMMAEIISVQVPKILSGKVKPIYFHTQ
Chain of Estrogen receptor (Homo sapiens) (P03372 whole entry, looked up): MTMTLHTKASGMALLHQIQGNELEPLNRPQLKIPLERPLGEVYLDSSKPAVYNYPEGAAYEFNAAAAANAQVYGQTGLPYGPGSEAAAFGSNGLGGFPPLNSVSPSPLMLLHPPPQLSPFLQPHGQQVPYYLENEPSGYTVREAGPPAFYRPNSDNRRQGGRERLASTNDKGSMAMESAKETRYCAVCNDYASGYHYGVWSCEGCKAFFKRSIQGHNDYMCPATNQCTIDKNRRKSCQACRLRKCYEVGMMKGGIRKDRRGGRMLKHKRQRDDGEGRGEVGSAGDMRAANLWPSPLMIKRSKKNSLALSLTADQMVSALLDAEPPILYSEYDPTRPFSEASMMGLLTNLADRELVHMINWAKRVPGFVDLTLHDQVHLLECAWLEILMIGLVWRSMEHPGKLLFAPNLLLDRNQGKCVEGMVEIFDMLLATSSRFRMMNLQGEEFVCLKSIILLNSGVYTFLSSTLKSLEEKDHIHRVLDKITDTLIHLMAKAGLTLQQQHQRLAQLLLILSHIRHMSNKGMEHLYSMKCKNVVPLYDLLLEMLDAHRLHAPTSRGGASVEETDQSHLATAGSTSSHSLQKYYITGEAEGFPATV
Chain of Aromatase (Homo sapiens) (P11511 whole entry, looked up): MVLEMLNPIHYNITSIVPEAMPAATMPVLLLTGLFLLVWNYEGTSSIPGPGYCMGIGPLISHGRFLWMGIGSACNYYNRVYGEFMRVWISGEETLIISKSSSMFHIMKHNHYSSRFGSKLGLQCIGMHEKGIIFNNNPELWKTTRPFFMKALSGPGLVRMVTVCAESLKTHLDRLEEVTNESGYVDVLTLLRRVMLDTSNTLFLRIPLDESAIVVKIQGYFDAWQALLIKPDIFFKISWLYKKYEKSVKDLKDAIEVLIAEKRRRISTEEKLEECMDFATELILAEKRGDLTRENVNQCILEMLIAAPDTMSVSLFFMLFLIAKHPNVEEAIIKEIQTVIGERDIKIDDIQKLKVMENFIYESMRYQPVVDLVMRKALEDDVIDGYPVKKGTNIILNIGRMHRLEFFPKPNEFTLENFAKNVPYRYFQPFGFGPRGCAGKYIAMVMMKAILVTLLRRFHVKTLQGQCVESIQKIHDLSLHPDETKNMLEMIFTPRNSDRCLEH

Compound	outcome [1]	Potency [2]	Potency [3]	Potency [4]	Potency [5]	Potency [6]	Potency [7]	Potency [8]	Potency [9]	outcome [10]	Potency [11]	Potency [12]	Potency [13]	Potency [14]	Potency (Aromatase (Homo sapiens))	Potency [15]	outcome [16]	Potency [17]	Potency [18]
Fc1ccc(Br)cc1	inactive	inactive	inactive	inactive	inactive	inactive	inactive	inactive	inactive	inactive	inactive	inactive	inactive	inactive	inactive	–	–	–	–
CC1=CC(=O)NS(=O)(=O)O1	inactive	inactive	inactive	inactive	inactive	inactive	inactive	inactive	–	inactive	–	–	–	inactive	inactive	inactive	–	–	–
O=C(CC(C(=O)OC1CCCCC1)S(=O)(=O)O)OC1CCCCC1 (stereo unspecified)	inactive	inactive and 17 µM (active)	inactive and 17 µM (active)	inactive and 12 µM (active)	inactive	inactive	inactive	inactive	–	inactive	–	–	–	inactive	inactive	inactive	–	–	–
Cc1occc(=O)c1O	inactive	inactive	inactive	inactive	inactive	inactive	inactive	inactive and 50.9 µM (active)	–	inactive	–	–	–	inactive	inactive	inactive	–	–	–
Cc1ccc(S(N)(=O)=O)cc1	inactive	inactive	inactive	inactive	inactive	inactive	inactive	inactive	–	inactive	–	–	–	inactive	inactive	inactive	–	–	–
CCCCC(CC)COC(=O)C(C#N)=C(c1ccccc1)c1ccccc1 (stereo unspecified)	inactive	11.9 µM (active)	inactive	13.3 µM (active) and inactive	inactive	inactive	–	inactive	–	–	–	–	–	inactive	inactive	inactive	–	–	–
O=C(Oc1ccccc1)c1ccccc1	inactive	inactive	inactive	inactive	inactive	inactive	inactive	inactive	–	inactive	–	–	–	inactive	inactive	–	–	–	–
Cc1cc(C)c(C)cc1C	inactive	inactive	inactive	inactive	inactive	inactive	inactive	inactive	inactive	inactive	inactive	inactive	–	inactive	inactive	–	–	–	–
CCCCCCCCCCCCCCCO	inactive	inactive	inactive	inactive	inactive	inactive	inactive	inactive	–	–	–	–	–	inactive	inactive	–	–	–	–
c1ccc2scnc2c1	inactive	inactive	inactive	inactive	inactive	inactive	inactive	inactive	inactive	inactive	inactive	inactive	–	inactive	inactive	–	–	–	–
O=C(O)CCCC[C@@H]1SC[C@@H]2NC(=O)N[C@@H]21	inactive	inactive	inactive	inactive	inactive	inactive	inactive	inactive	inactive	inactive	inactive	inactive	–	inactive	inactive	–	–	–	–
CN(C)CCC(c1ccccc1)c1ccccn1 (stereo unspecified)	inactive	inactive	inactive	inactive	inactive	inactive	inactive	inactive	–	inactive	–	–	–	inactive	–	–	–	–	–
O=C(O)c1cc(C(=O)O)cc(S(=O)(=O)O)c1	inactive	inactive	inactive	inactive	inactive	inactive	inactive	inactive	–	inactive	–	–	–	inactive	inactive	–	–	–	–
O=c1[nH]nnc2ccccc12	inactive	inactive	inactive	inactive	inactive	inactive	inactive	inactive	–	inactive	–	–	–	inactive	inactive	–	–	–	–
CC(=O)CC(=O)Nc1ccccc1	inactive	inactive	inactive	inactive	inactive	inactive	inactive	inactive	–	inactive	–	–	–	inactive	inactive	–	–	–	–
COCCCOc1ccnc(CS(=O)c2nc3ccccc3[nH]2)c1C (stereo unspecified)	inactive	23.7 µM (active) and 15.3 µM (active)	29.8 µM (active) and 24.2 µM (active)	13.3 µM (active) and 19.3 µM (active)	inactive	inactive	48.4 µM (active)	inactive	–	inactive	–	–	–	inactive	inactive	–	–	–	–
C=CCOC(=O)c1ccccc1C(=O)OCC=C	inactive	inactive	–	inactive	inactive	inactive	inactive	inactive	inactive	inactive	inactive	inactive	–	inactive	–	–	–	–	–
CC1=C(C)S(=O)(=O)CCS1(=O)=O	inactive	–	68.6 µM (active)	60 µM (active) and 61.1 µM (active)	inactive	inactive	–	inactive	inactive	inactive	inactive	inactive	–	inactive	inactive	–	inactive	inactive	inactive
NNc1nncc2ccccc12	inactive	–	–	–	–	–	–	–	–	inactive	–	–	–	inactive	inactive	21.9 µM (active)	–	–	–
CCCCC(CC)COC(=O)CCCCC(=O)OCC(CC)CCCC (stereo unspecified)	inactive	–	–	–	inactive	inactive	inactive	inactive	inactive	inactive	inactive	inactive	–	inactive	inactive	–	–	–	–
COc1ccc(Cl)cc1C(=O)NCCc1ccc(S(=O)(=O)NC(=O)NC2CCCCC2)cc1	inactive	–	inactive	–	inactive	inactive	inactive	inactive	–	inactive	–	–	–	inactive	inactive	inactive	–	–	–
CC(C)c1ccc(S(=O)(=O)O)cc1	inactive	inactive	inactive	inactive	inactive	inactive	inactive	inactive	inactive	inactive	inactive	inactive	–	inactive	inactive	–	–	–	–
Cc1ccc2oc(=O)ccc2c1	inactive	inactive	inactive	inactive	inactive	inactive	inactive	inactive	inactive	inactive	inactive	inactive	–	inactive	inactive	–	–	–	–
